# Measurements as given in the supplement of paper PMC8728848.
# Only a selection was taken, and the strongest signals are over-represented in it overall.
# B1: SHCBP1-GST (Homo sapiens), Q8NEM2 (protein)
# chain: MADGSLTGGGLEAAAMAPERMGWAVEQELASLEKGLFQDEDSCSDCSYRDKPGSSLQSFMPEGKTFFPEIFQTNQLLFYERFRAYQDYILADCKASEVQEFTAEFLEKVLEPSGWRAVWHTNVFKVLVEITDVDFAALKAVVRLAEPYLCDSQVSTFTMECMKELLDLKEHRLPLQELWVVFDDSGVFDQTALAIEHVRFFYQNIWRSWDEEEEDEYDYFVRCVEPRLRLHYDILEDRVPSGLIVDYHNLLSQCEESYRKFLNLRSSLSNCNSDSEQENISMVEGLKLYSEMEQLKQKLKLIENPLLRYVFGYQKNSNIQAKGVRSSGQKITHVVSSTMMAGLLRSLLTDRLCQEPGEEEREIQFHSDPLSAINACFEGDTVIVCPGHYVVHGTFSIADSIELEGYGLPDDIVIEKRGKGDTFVDCTGADIKISGIKFVQHDAVEGILIVHRGKTTLENCVLQCETTGVTVRTSAEFLMKNSDLYGAKGAGIEIYPGSQCTLSDNGIHHCKEGILIKDFLDEHYDIPKISMVNNIIHNNEGYGVVLVKPTIFSDLQENAEDGTEENKALKIQTSGEPDVAERVDLEELIECATGKMELCARTDPSEQVEGNCEIVNELIAASTQKGQIKKKRLSELGITQADDNLMSQEMFVGIVGNQFKWNGKGSFGTFLF
# Legend:
# Assay in all cases: glycan array binding signal (z-score within array); higher = stronger binding
# Conditions in all cases: glycan notation: IUPAC condensed, linker removed
# [1] = target: Gal(b1-4)GlcNAc(b1-2)[Gal(b1-4)GlcNAc(b1-4)]Man(a1-3)[GlcNAc(b1-4)][Gal(b1-4)GlcNAc(b1-2)Man(a1-6)]Man(b1-4)GlcNAc(b1-4)GlcNAc
# In short: (§1)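 The Consortium for Functional Glycomics database supplied 3228 glycan arrays, of which those lacking an available protein sequence were dropped. The binding signal, a within-array Z-score, was averaged across arrays of the same protein sequence and across linkers. Negative scores can be read as non-binding.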
# [2] = target: Gal(b1-4)GlcNAc(b1-2)[Gal(b1-4)GlcNAc(b1-6)]Man(a1-6)[Gal(b1-4)GlcNAc(b1-2)Man(a1-3)]Man(b1-4)GlcNAc(b1-4)[Fuc(a1-6)]GlcNAc
# In short: as §1
# [3] = target: Gal(b1-4)GlcNAc(b1-2)[Gal(b1-4)GlcNAc(b1-6)]Man(a1-6)[GlcNAc(b1-4)][Gal(b1-4)GlcNAc(b1-2)[Gal(b1-4)GlcNAc(b1-4)]Man(a1-3)]Man(b1-4)GlcNAc(b1-4)[Fuc(a1-6)]GlcNAc
# In short: as §1
# [4] = target: Gal(b1-4)GlcNAc(b1-3)Gal(b1-3)GalNAc
# In short: as §1
# [5] = target: Gal(b1-4)GlcNAc(b1-3)Gal(b1-4)GlcNAc(b1-2)Man(a1-3)[Gal(b1-4)GlcNAc(b1-3)Gal(b1-4)GlcNAc(b1-2)Man(a1-6)]Man(b1-4)GlcNAc(b1-4)[Fuc(a1-6)]GlcNAc
# In short: as §1
# [6] = target: Gal(b1-4)GlcNAc(b1-3)Gal(b1-4)GlcNAc(b1-2)[Gal(b1-4)GlcNAc(b1-3)Gal(b1-4)GlcNAc(b1-6)]Man(a1-6)[Gal(b1-4)GlcNAc(b1-3)Gal(b1-4)GlcNAc(b1-2)Man(a1-3)]Man(b1-4)GlcNAc(b1-4)[Fuc(a1-6)]GlcNAc
# In short: as §1
# [7] = target: Gal(b1-4)GlcNAc(b1-3)Gal(b1-4)GlcNAc(b1-3)Gal(b1-4)GlcNAc(b1-3)Gal(b1-4)GlcNAc(b1-2)Man(a1-3)[Gal(b1-4)GlcNAc(b1-3)Gal(b1-4)GlcNAc(b1-3)Gal(b1-4)GlcNAc(b1-3)Gal(b1-4)GlcNAc(b1-2)Man(a1-6)]Man(b1-4)GlcNAc(b1-4)[Fuc(a1-6)]GlcNAc
# In short: as §1
# [8] = target: Gal(b1-4)GlcNAc(b1-3)Gal(b1-4)GlcNAc(b1-3)Gal(b1-4)GlcNAc(b1-3)Gal(b1-4)GlcNAc(b1-2)[Gal(b1-4)GlcNAc(b1-3)Gal(b1-4)GlcNAc(b1-3)Gal(b1-4)GlcNAc(b1-3)Gal(b1-4)GlcNAc(b1-6)]Man(a1-6)[Gal(b1-4)GlcNAc(b1-3)Gal(b1-4)GlcNAc(b1-3)Gal(b1-4)GlcNAc(b1-3)Gal(b1-4)GlcNAc(b1-2)Man(a1-3)]Man(b1-4)GlcNAc(b1-4)[Fuc(a1-6)]GlcNAc
# In short: as §1
# Gal3S(b1-3)GalNAc = target: Gal3S(b1-3)GalNAc
# In short: as §1
# [9] = target: Gal3S(b1-4)[Fuc(a1-3)]GlcNAc6S
# In short: as §1
# Gal6P(b1-4)GlcNAc = target: Gal6P(b1-4)GlcNAc
# In short: as §1
# GalNAc(a1-3)GalNAc = target: GalNAc(a1-3)GalNAc
# In short: as §1
# GalNAc(b1-4)GlcNAc = target: GalNAc(b1-4)GlcNAc
# In short: as §1
# [10] = target: GalNAc(b1-4)GlcNAc(b1-2)Man(a1-3)[GalNAc(b1-4)GlcNAc(b1-2)Man(a1-6)]Man(b1-4)GlcNAc(b1-4)GlcNAc
# In short: as §1
# GalNAc(b1-4)GlcNAc6S = target: GalNAc(b1-4)GlcNAc6S
# In short: as §1
# [11] = target: GlcNAc(a1-4)Gal(b1-4)GlcNAc(b1-3)Gal(b1-4)[Fuc(a1-3)]GlcNAc(b1-3)Gal(b1-4)[Fuc(a1-3)]GlcNAc
# In short: as §1
# [12] = target: GlcNAc(b1-3)Gal(b1-4)GlcNAc(b1-6)[GlcNAc(b1-3)]Gal(b1-4)GlcNAc
# In short: as §1
# GlcNAc(b1-3)Man = target: GlcNAc(b1-3)Man
# In short: as §1
# [13] = target: Neu5Ac(a2-3)Gal(b1-3)GalNAc(b1-4)[Neu5Ac(a2-3)]Gal(b1-4)Glc
# In short: as §1
# [14] = target: Neu5Ac(a2-3)Gal(b1-3)GlcNAc(b1-2)Man(a1-3)[Neu5Ac(a2-3)Gal(b1-3)GlcNAc(b1-2)Man(a1-6)]Man(b1-4)GlcNAc(b1-4)GlcNAc
# In short: as §1
# [15] = target: Neu5Ac(a2-3)Gal(b1-4)GlcNAc(b1-3)Gal(b1-4)GlcNAc(b1-6)[Gal(b1-3)]GalNAc
# In short: as §1
# [16] = target: Neu5Ac(a2-3)Gal(b1-4)[Fuc(a1-3)]GlcNAc(b1-3)Gal
# In short: as §1
# [17] = target: Neu5Ac(a2-6)Gal(b1-4)GlcNAc(b1-3)Gal(b1-4)GlcNAc
# In short: as §1
# [18] = target: Neu5Ac(a2-6)Gal(b1-4)GlcNAc(b1-3)Gal(b1-4)GlcNAc(b1-3)Gal(b1-4)GlcNAc(b1-2)Man(a1-3)[Neu5Ac(a2-6)Gal(b1-4)GlcNAc(b1-3)Gal(b1-4)GlcNAc(b1-3)Gal(b1-4)GlcNAc(b1-2)Man(a1-6)]GalNAc
# In short: as §1
# [19] = target: Neu5Ac(a2-6)Gal(b1-4)GlcNAc(b1-3)GalNAc
# In short: as §1
# [20] = target: Neu5Ac(a2-6)Gal(b1-4)GlcNAc(b1-6)GalNAc
# In short: as §1
# [21] = target: Neu5Ac(a2-8)Neu5Ac(a2-3)[GalNAc(b1-4)]Gal(b1-4)Glc
# In short: as §1
# [22] = target: Neu5Ac(a2-8)Neu5Ac(a2-8)Neu5Ac(a2-8)Neu5Ac(a2-3)[GalNAc(b1-4)]Gal(b1-4)Glc
# In short: as §1
# [23] = target: Neu5Gc(a2-3)Gal(b1-3)[Fuc(a1-4)]GlcNAc
# In short: as §1
binder,measurement,setting,value
B1,glycan array binding signal (z-score),[1],0.176
same,glycan array binding signal (z-score),[2],5.01
same,glycan array binding signal (z-score),[3],-0.032
same,glycan array binding signal (z-score),[4],-0.645
same,glycan array binding signal (z-score),[5],0.801
same,glycan array binding signal (z-score),[6],2.1
same,glycan array binding signal (z-score),[7],3.03
same,glycan array binding signal (z-score),[8],0.056
same,glycan array binding signal (z-score),Gal3S(b1-3)GalNAc,-0.165
same,glycan array binding signal (z-score),[9],-0.428
same,glycan array binding signal (z-score),Gal6P(b1-4)GlcNAc,-0.929
same,glycan array binding signal (z-score),GalNAc(a1-3)GalNAc,-0.406
same,glycan array binding signal (z-score),GalNAc(b1-4)GlcNAc,-0.137
same,glycan array binding signal (z-score),[10],2.96
same,glycan array binding signal (z-score),GalNAc(b1-4)GlcNAc6S,-0.496
same,glycan array binding signal (z-score),[11],2.67
same,glycan array binding signal (z-score),[12],-0.274
same,glycan array binding signal (z-score),GlcNAc(b1-3)Man,-0.054
same,glycan array binding signal (z-score),[13],0.166
same,glycan array binding signal (z-score),[14],-0.428
same,glycan array binding signal (z-score),[15],-0.09
same,glycan array binding signal (z-score),[16],-0.924
same,glycan array binding signal (z-score),[17],-1.12
same,glycan array binding signal (z-score),[18],2.65
same,glycan array binding signal (z-score),[19],2.41
same,glycan array binding signal (z-score),[20],-0.322
same,glycan array binding signal (z-score),[21],-0.847
same,glycan array binding signal (z-score),[22],0.231
same,glycan array binding signal (z-score),[23],0.247
